Laboratory results reported in PubChem BioAssay (NCI).
The panel holds about 83,000 compounds, 20% with a hit somewhere; the sample as a whole holds those more often.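 Cells were grown in 96-well plates and exposed to the test compound at a single concentration for 48 hours; results are reported as percent growth, with values below 10 considered active.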 The source made the active and inactive calls.

Tested on: PC-3 prostate
Test: NCI-60 one-dose screen, 48 h (100 = growth as untreated, 0 = no growth, -100 = all killed)
Details: 10 µM unless noted
Method: Growth inhibition of the PC-3 human tumor cell line is measured as a screen for anti-cancer activity. Cells are grown in 96 well plates and exposed to the test compound for 48 hours. Compounds are tested at a single concentration, which is 10^-5 M for most compounds. The reported endpoint is percent growth (GI% or GIPRCNT), where numbers from 0 - 100% represent growth inhibition, and numbers from -100% - 0 represent cell death. For example, a value of 40 represents 60% growth inhibition. A value of 0 means no net growth occurred over the course of the experiment. A value of -40 indicates 40% of cells at the beginning of the experiment died by the end of the experiment. A value of -100 means all cells are dead at the end of the experiment.
NCI-60 Human Tumor Cell Lines Screen was performed using the standard one-dose NCI protocol, which is described in more detail at https://dtp.cancer.gov/discovery_development/nci-60/default.htm.
Compounds with GIPRCNT values below 10 were considered active. Activity score was based on GIPRCNT using the following formula: […]
Score is 0 for GIPRCNT values of 100 or above, 50 for GIPRCNT values of 0, and 100 for GIPRCNT values of -100.

SMILES | growth
O=C1/C(=C/c2ccc(C(F)(F)F)cc2)COc2ccc(O)cc21 | 70.3% (inactive)
Cc1c(N2CN3C[C@H](C)N4CN(c5c(C)n(C)n(-c6ccccc6)c5=O)CN5C[C@@H](C)N(C2)C3C54)c(=O)n(-c2ccccc2)n1C (stereo not given in full) | 94.2% (inactive)
CCN(CC)CCOc1ccc(Nc2ncc3cc(-c4ccc(O)cc4)c(=O)n(C)c3n2)cc1 | -49.3% (active)
COc1cc(-c2nc(NC(C)=O)sc2-c2ccnc(NCCNS(=O)(=O)c3ccccc3)n2)ccc1Cl | 16.3% (inactive)
N#CC(C#N)N=Nc1ccc(Cl)cc1Cl | 78.7% (inactive)
CCOC(=O)Nc1nc2ccc(SCC(C)C)cc2s1 | 36.9% (inactive)
Cc1ccc(C)c2c1C(O)(C#Cc1ccccc1)c1ccccc1C2(O)C#Cc1ccccc1 (stereo not given) | 29.4% (inactive)
NC(=O)c1ccc(NC(=O)c2oc3ccccc3c2-c2cnn(-c3ccccc3)c2)cc1 | 6.29% [50 µM] (active)
Cc1[nH]c(C(=O)Nc2cccc(OC3CCNCC3)c2)c(Cl)c1Cl | 62.9% (inactive)
O=C(CBr)CN1C(=O)c2ccccc2C1=O | 102% (inactive)
CCN(CC)CCN(CCN(CC)CC)c1ccccc1 | 87.4% (inactive)
COc1ccc2c(c1)c(-c1ccc(-c3cn(C)c4ccc(OC)cc34)[nH]1)cn2C | -11% (active)
CCOC(=O)C1CCN(c2ccc(N3C[C@@H](CNCc4ccc(C(=N)N)cc4)OC3=O)cc2)CC1 | 94.4% (inactive)
C=CC(C)(O)CC/C=C(\CO)C(=O)OC1C(C)OC(O[C@](C)(C=C)CC/C=C(\CO)C(=O)O[C@H]2C[C@@]3(C(=O)OC4OC(CO)C(O)C(O)C4OC4OC(C)C(OC5OC(CO)C(O)C5O)C(OC5OC(CO)C(O)C(O)C5O)C4O)C(CC2(C)C)C2=CCC4[C@@]5(C)CC[C@H](OC6OC(COC7OC(C)C(O)C(O)C7OC7OCC(O)C(O)C7O)C(O)C(O)C6NC(C)=O)C(C)(C)C5CC[C@@]4(C)[C@]2(C)C[C@H]3O)C(O)C1O (stereo not given in full) | -68.9% (active)
COc1cc(C(=O)c2c(N)ncn2-c2ccccc2)cc(OC)c1OC | 78.5% (inactive)
COc1ccc(/C=C/C(=O)c2cc3c(N)c(C(=O)Nc4ccc(OC)cc4)sc3nc2C)cc1 | 32.3% (inactive)
CCNC(=O)Oc1ccc(/C(=C(/C)Cc2ccc(OC)cc2)c2ccc(OCCN3CCCC3)cc2)cc1 | 66.4% (inactive)
COc1cc(-c2nc3occn3c2-c2ccnc(NCCCNS(=O)(=O)c3ccccc3)n2)ccc1F | 22.2% (inactive)
COc1cc(/C=N/Nc2ccccc2F)cc(OC)c1OC | 88.7% (inactive)
C=C(C)[C@@H]1CC[C@]2(CO)CC[C@]3(C)[C@H](CC[C@@H]4[C@@]5(C)CCC(NCCc6ccc(O)cc6)C(C)(C)[C@@H]5CC[C@]43C)[C@@H]12 (stereo not given in full) | -84.2% (active)

SMILES | growth
COc1cc(Nc2ncccc2NC(=O)c2cn(Cc3cccc(Oc4ccccc4)c3)nn2)cc(OC)c1 | 66.5% (inactive)
Cc1cc(N2CCCCC2)nc(N2CCN(CC(=O)Nc3ccc4c(ccn4Cc4ccccc4)c3)CC2)n1 | 38.7% (inactive)
COc1ncc2cc1NS(=O)(=O)c1cccc(c1)C(=O)NCC1=CC=C(S1)c1ncnc3c1SC2=C3C | -24.8% (active)
COc1cccc(NC(=O)c2cccc(C3CCc4c(cc(OC)c(OC)c4OC)O3)c2)c1 (stereo not given) | 28.9% (inactive)
COc1ccc(NC(=O)c2cccc(C3CCc4c(cc(OC)c(OC)c4OC)O3)c2)cc1 (stereo not given) | 5.96% (active)
COc1cc(-c2nc(SCCC(C)C)nc(N3CCOCC3)c2C#N)cc(OC)c1OC | 62.3% (inactive)
CCN1CCN(CC(=O)Nc2nc3ccc(NCc4ccc(Br)cc4)cc3s2)CC1 | 44.6% (inactive)
CC12CCC(/C(=C/NNc3ccc([N+](=O)[O-])cc3[N+](=O)[O-])C1=O)C2(C)C (stereo not given) | 59.5% (inactive)
CCOc1ccc(NC(=O)c2cc(OC)c(OC)c(OC)c2)cc1 | 29.9% (inactive)
CCOC(=O)NN1CC(O)=C(c2nc(-c3ccc(Br)cc3)cs2)C1=N | 85.2% (inactive)
C/C(=C(\c1ccc(OCCN2CCCCCC2)cc1)c1ccc(OC(=O)Cc2ccccc2)cc1)c1ccc(Cl)cc1 | 41.9% (inactive)
C/C(=N\O)C(=O)NCCCCCC(=O)Nc1ccccc1 | 104% (inactive)
Cn1cc(-c2nn3cc(-c4ccccc4)nc3s2)c2ccccc21 | 75.9% (inactive)
COc1ccc(/C(C)=C(\c2ccc(Cl)cc2)c2ccc(OCCN3CCCC3)cc2)cc1 | 32.7% (inactive)
Nc1c(C(=O)Nc2cccc3ncccc23)sc2nc3c(cc12)C(=O)CCC3 | 35.1% (inactive)
CCCCCCCCCCCCCCCCCCOc1ccccc1CC(=O)OCC[N+]1(C)CCOCC1 | 41.1% (inactive)
CN1CCCc2cc(/C=C3/SC(=S)N(CCc4ccc(O)cc4)C3=O)ccc21 | 67.5% (inactive)
O=C(CSc1nnc2sc(Nc3cccc(Cl)c3)nn12)c1ccc(F)cc1 | 85% (inactive)
C=C(CO)[C@@H]1CC[C@]2(COC3CCCCO3)CC[C@]3(C)[C@H](CC[C@@H]4[C@@]5(C)C=C(C=O)C(=O)C(C)(C)[C@@H]5CC[C@]43C)[C@@H]12 (stereo not given in full) | -82.5% (active)
c1ccc2cc(Cn3c[n+](Cc4ccc5ccccc5c4)c4ccccc43)ccc2c1 | -19.4% (active)
